The values that follow come from PubChem BioAssay AID493175 (National Center for Advancing Translational Sciences (NCATS), 2011).

Results filed as inconclusive are left out. Activity calls are given as the source filed them. Calls follow the shape of the dose curve; as a rule, active = well fitted curve in the direction sought with a large enough effect; inconclusive = small, poorly fitted or top-dose-only effect, or another doubt; inactive = no such curve, though single readings can be large or run the other way.

Luciferin 4-monooxygenase (Photinus pyralis), sequence (P08659 whole entry, looked up): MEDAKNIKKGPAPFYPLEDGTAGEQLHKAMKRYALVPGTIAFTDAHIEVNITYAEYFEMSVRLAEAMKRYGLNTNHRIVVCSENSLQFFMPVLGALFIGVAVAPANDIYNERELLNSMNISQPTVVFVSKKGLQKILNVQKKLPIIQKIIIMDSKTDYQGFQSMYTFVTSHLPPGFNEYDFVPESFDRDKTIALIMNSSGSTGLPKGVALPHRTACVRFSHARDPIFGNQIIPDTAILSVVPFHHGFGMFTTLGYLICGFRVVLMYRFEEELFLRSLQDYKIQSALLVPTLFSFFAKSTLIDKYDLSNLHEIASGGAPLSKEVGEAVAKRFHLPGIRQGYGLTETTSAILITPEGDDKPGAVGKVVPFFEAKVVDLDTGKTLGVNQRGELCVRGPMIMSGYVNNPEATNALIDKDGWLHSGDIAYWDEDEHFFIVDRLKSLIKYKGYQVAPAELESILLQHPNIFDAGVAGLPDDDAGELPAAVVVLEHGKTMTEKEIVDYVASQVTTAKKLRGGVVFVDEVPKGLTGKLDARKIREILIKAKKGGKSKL

The assay addresses Luciferin 4-monooxygenase (Photinus pyralis) (UniProt P08659). The assay is described as follows: miR-21 counterscreen using purified firefly luciferase. The settings on record: purified P. pyralis luciferase, luminescence; series mostly up to 57.5 µM. From the text:
MLPCN Grant: 1 R21 NS059478-01 Assay Provider: Qihong Huang, The Wistar Institute NCGC Assay Overview: MicroRNAs (miRNAs) are endogenously encoded small (~20-25 nucleotides), nonprotein-coding RNAs that are involved in post-transcriptional repression of target messenger RNAs (mRNAs) (Le and Hannon, 2004). Estimated to be involved in the regulation of 30% of all protein-coding mRNAs (Filipowicz et al., 2008), miRNAs play a significant role in many biological processes including cellular differentiation and tissue development (Ghildiyal and Zamore, 2009). […] Compounds active in the miR-21 FLuc assay were clustered using Leadscope and active chemical series were prioritized based on chemical properties, potential for medicinal chemistry optimization, and SAR. Within each chemical series, representative compounds were re-acquired to test for activity in a secondary assay based on the quality of their CRC, efficacy, and potency. This secondary assay to determine if compounds active in the miR-21 FLuc assay were just luciferase inhibitors. Compounds found active in both the miR-21 FLuc and purified FLuc assays are considered as false positives. Keywords: NIH Roadmap, MLPCN, MLSMR, qHTS, miR-21, firefly luciferase, FLuc, miRNA.
NCGC Assay Protocol Summary: Reagents: 50mM Tris acetate, pH 7.5; 10mM Mg acetate; 10uM D-luciferin (Sigma #L9504); 10uM ATP; 0.01% Tween-20; 0.05% BSA; 10nM P. pyralis luciferase (Sigma #L9506) Control compounds used were two known firefly luciferase inhibitors (compounds (2) and (5) in Auld et al., 2010), and DMSO. Assay Summary: Three microliters containing firefly luciferase substrates in buffer (final concentrations: 50mM Tris acetate, pH 7.5, 10mM Mg acetate, 0.01% Tween-20, 0.05% BSA, 10uM D-luciferin, and 10uM ATP) are dispensed into each well of a Greiner white, solid-bottom 1536-well format plate using a flying reagent dispenser (FRD). These assay plates were then treated with 23nL of compound or DMSO using a Kalypsys pin tool, which allows for delivery of a 6-point interplate titration of each compound to the assay plate (quantitative HTS), with a final compound concentrations ranging from approximately 60 µM to 7pM. One microliter of firefly luciferase in […] Tris-acetate buffer was then delivered by FRD to each well for a final enzyme concentration of 10nM. Luciferase activity was then measured using a ViewLux CCD imager (PerkinElmer), with an average exposure time of 2-30 seconds (2X binning, medium/high gain).
A general note: The purpose of a counterscreen is to sort out artefacts and off-target activity.
Consider `COc1cccc(NC(=O)CSc2nnc(-c3cccs3)o2)c1`, for which the molecule was classed as inactive.

Take `Fc1cccc(Cl)c1CSc1nnc2ccccn12`: the call was inactive.

Regarding `COc1cccc(C(=O)Nc2ccc3nc(N4CCN(c5ncccn5)CC4)cc(C)c3c2)c1OC`, the molecule was called inactive.

Consider `Cc1ccccc1OCCn1cnc2c(N)ncnc21`, for which the call was inactive.

In the case of `N#Cc1cc2cc3c(cc2nc1SCC(=O)N1CCOCC1)OCO3`, the molecule was called inactive.

With `CS(=O)(=O)c1ncc(Cl)c(C(=O)N2CCN(c3cccc(Cl)c3)CC2)n1`, the outcome was inactive.

In the case of `CCc1ccc2oc(C(=O)Nc3nonc3CC)c(C)c2c1`, the result was inactive.

`COc1ccc(CCNc2ncnc3c2cnn3-c2cc(Cl)ccc2C)cc1`: the result was inactive.

For `Nc1c(-c2nc(-c3ccncc3)no2)nnn1CC(=O)Nc1ccccc1`, the molecule was called inactive.

Regarding `COc1ccccc1C(=O)n1nc(-c2ccco2)nc1NCc1ccc(Cl)cc1`, the outcome was inactive.

Consider `COc1ccc(-c2csc(NC(=O)COC(=O)c3ccc(Br)o3)n2)cc1`, for which the outcome was inactive.

For the molecule `C[C@]12CC[C@H]3C(=CCc4cc(O)ccc43)[C@@H]1CCC2=O`, the molecule was classed as inactive.

Consider `CC(C)S(=O)(=O)c1oc(-c2cccs2)nc1S(=O)(=O)c1ccc(F)cc1`, for which the result was inactive.

For `CN(C)c1ccc(CNc2nc(-c3ccco3)nn2S(C)(=O)=O)cc1`, the call was inactive.

With `C/C(=N\NC(=O)c1ccncc1)c1ccc(NC(=O)c2ccc(Cl)cc2)cc1`, the result was inactive.

Take `Cc1ccc(C)c(Nc2nc3nonc3nc2Nc2cccc(C)c2C)c1`: the outcome was inactive.

Take `CCC(Oc1ccccc1F)C(=O)N1CCC(c2nc3ccccc3s2)CC1` (centres undefined): the result was inactive.

Regarding `Cc1cc(C)c2c(N)c(C(=O)Nc3ccccc3F)sc2n1`, the call was inactive.

On to `Cc1ccc(-c2csc(NC(=O)CSc3nc4ccccc4o3)n2)cc1`, for which the call was inactive.

Take `Cc1cccc(OCc2nnc(SCC(=O)Nc3ccc(N4CCOCC4)cc3)o2)c1`: the molecule was classed as inactive.

On to `Cc1cc(C)cc(NC(=O)CSc2nnc(-c3ccccc3C)o2)c1`, for which the outcome was inactive.

Consider `Cc1nnc(SCc2nc(N)nc(Nc3ccccc3)n2)s1`, for which the molecule was classed as inactive.

As to `COc1ccccc1CNC(=O)CCC1N=C2c3ccccc3N=C(SCc3cccc(Cl)c3)N2C1=O` (centres undefined), the molecule was called inactive.

`CN(C(=O)CSc1nnc(-c2ccccc2F)o1)C1CCCCC1`: the molecule was called inactive.

As to `COc1ccc(NC(=O)c2ncn(-c3ccccc3)n2)cc1Cl`, the outcome was inactive.

For the molecule `COc1ccccc1NC(=O)c1sc2nc3c(cc2c1N)CN(Cc1ccccc1)CC3`, the outcome was inactive.

Regarding `Cc1ccc(-c2nsc(SCC(=O)Nc3ccc4c(c3)OCO4)n2)cc1`, the molecule was classed as inactive.

In the case of `Cc1ccc(SCC(=O)Nc2ccc3oc(-c4ccc(F)cc4)nc3c2)cc1`, the result was inactive.

Take `C/C(=N\NC(=O)c1cccs1)c1ccncc1`: the molecule was classed as inactive.

For `COc1ccc(CNc2nc(-c3ccco3)nn2C(=O)CC(C)C)cc1`, the call was inactive.

As to `CC(=O)Nc1nc2c(C)cc(NC(=O)C3CCCCC3)cc2s1`, the molecule was called inactive.

Turning to `O=C(Nc1ccc(-c2nc3ccccc3[nH]2)cc1)c1ccc2c(c1)OCO2`, the result was inactive.

For the molecule `O=C(CSc1nnc(-c2ccc(Cl)cc2)o1)Nc1ccc(F)cc1`, the outcome was inactive.

For the molecule `COc1ccccc1NC(=O)CSc1nnc(-c2ccccn2)o1`, the molecule was classed as inactive.

Take `O=C(CSc1nnc(-c2ccncc2)o1)Nc1nncs1`: the result was inactive.

Turning to `CCS(=O)(=O)c1ncc(Cl)c(C(=O)Nc2ccc(S(=O)(=O)N(C)c3ccccc3)cc2)n1`, the molecule was called inactive.

`CC(C)(C)C1CCc2nc(NC(=O)Cc3cn4ccsc4n3)sc2C1` (centres undefined): the activity change, negative = inhibition is 0.54% [at 2.3 µM] (inactive).

For `CC1=C(c2ccc(C)c(C)c2)S(=O)(=O)N=C1N1CCC(C(=O)NCCc2ccc(Cl)cc2)CC1`, the call was inactive.

For the molecule `Cc1ccc(-n2nnc(-c3nsc(NC(=O)c4ccccc4)n3)c2C)cc1`, the result was inactive.
